Laboratory results reported in PubChem BioAssay (NCI).
“And” between values parts separate entries of the source, which are not always exact repeats. Equal entries are not always repeated. About 83,000 compounds went through this panel and 20% of them were active in at least one assay; those are over-represented in the sample as a whole.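 The test compound was applied at a single concentration to cells in 96-well plates for 48 hours, and percent growth was recorded.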 The source made the active and inactive calls. Rule for the calls: active = growth percent below 10; inactive = the rest.

Each compound was assayed on MDA-MB-468 breast (assay: NCI-60 one-dose screen, 48 h (100 = growth as untreated, 0 = no growth, -100 = all killed)). Conditions: 10 µM unless noted.

Compound | growth
Cc1ccc(NC(=O)NC2CCCCC2)cc1 | 93.5% (inactive)
NNCCc1ccc(NC(=O)CCCc2ccc(/C=C/C(=O)NO)cc2)cc1 | 18% (inactive)
Cc1ccc(C2=NN(c3ccc(S(C)(=O)=O)cc3)C(=O)CC2)cc1 | 23.9% (inactive)
COc1ccc(CCl)c(C)c1OC | 109% (inactive)
Cc1ccc(Cc2cnc(NC(=O)/C=C/c3ccc(C)o3)s2)cc1 | -0.221% (active)
COc1cc2c(cc1OC)C1(C)N(CC2)C(=O)OC1(C)C (stereo not given) | 93.1% (inactive)
O=C1OC(c2ccc(-c3ccccc3)cc2)=C/C1=C/C=C/c1ccccc1 | 99.7% (inactive)
CCOC(=O)Nc1cc(-c2ccc(C)c(NS(C)(=O)=O)c2)nn2c(C)nnc12 | -26% (active)
O=C(O)CNC(=O)C1(N2C(=O)c3ccccc3C2=O)CCCC1 | 98.1% (inactive)
COc1ccc2[nH]c(O)c(/C=c3/ccc4c(c3)N=C(c3ccc(F)cc3)N=4)c2c1 | 76% (inactive)
CCOC(=O)C1CN(Cc2ccccc2)C(=O)C1=O (stereo not given) | 106% (inactive)
CCn1nc(-c2ccc(C(=O)OC)cc2)nc2c(=O)n(C)c(=O)nc1-2 | 82% (inactive)
O=C1c2c(O)cc(O)cc2OC(c2ccc(O)c(O)c2)C1O (stereo not given) | 112% (inactive)
Cn1cc(-c2csc(-c3cn(CCCN4CCCCC4)c4ccc(F)cc34)n2)c2cccnc21 | 91.7% (inactive)
CCN(CC)CCOC(=O)N1c2ccccc2Sc2ccccc21 | 96.3% (inactive)
C#C[C@]1(O)CC[C@H]2[C@@H]3CC=C4c5sc(C6CC6)nc5CC[C@]4(C)[C@H]3CC[C@@]21C | 68.4% (inactive)
O=C(O)C(O)c1ccccc1 (stereo not given) | 100% (inactive)
N#Cc1nc(-c2ccc(Cl)cc2)cc(-c2ccc(Nc3nc(N4CCCCC4)nc(N4CCCCC4)n3)cc2)c1N | 106% (inactive)
COc1ccc2c3c(c4ccccc4cc13)C(=O)N(CCN(C)CCN)C2=O | -76.5% (active)
C[C@@H]1C[C@H]2C(=O)O[C@@H](C)C(NC(=O)[C@H](Cc3cc(F)cc(F)c3)NC(=O)Nc3ccc(Cl)cc3F)C(=O)N3CCC[C@H]3C(=O)N3CCCC[C@H]3C(=O)N[C@@H](CO)C(=O)N2C1 (stereo not given in full) | -10.4% (active)

Compound | growth
CCOP(=O)(OCC)/C(C#N)=C/c1c(C)[nH]c2ccccc12 | 99.7% (inactive)
NC(N)=NC(N)=NCCCc1ccco1 | 107% (inactive)
Cc1cc(N)n(S(=O)(=O)c2oc(-c3ccccc3)nc2C#N)n1 | 72.9% (inactive)
O=[N+]([O-])c1ccccc1/C=N\Nc1ccccc1 | 66.3% (inactive) and 89.3% (inactive)
FC(F)(F)c1cccc(-c2cn3c(ccc4ccccc43)n2)c1 | 104% (inactive)
COc1c(B(O)O)cccc1-c1nc2ccc3n[nH]c(F)c3c2c2c1CCCC2 | 71.9% (inactive)
Clc1ccc2c(NCCCNC3CCCCC3)ccnc2c1 | 85.3% (inactive)
COC(=O)C1(CC(C)=O)NC(=S)NC(=O)C1C#N (stereo not given) | 96% (inactive)
Cc1cc(N/N=C/c2nc(-c3ccc(Cl)cc3)oc2C)c2cc(Cl)ccc2n1 | -47.4% (active)
Cc1cnc(N)s1 | 102% (inactive)
COc1ccc(N)c(N)c1 | 84% (inactive)
O=C(Nc1ccc(-n2cc(-c3ccncc3)c(-c3ccc(O)c(Cl)c3)n2)cc1)c1ccc(Cl)c(C(F)(F)F)c1 | 27.5% (inactive)
Cn1cc2c(c1)-c1c(sc3nc(-c4ccc(NC(=O)Nc5cc(C(C)(C)C)on5)cc4)cn13)CC2 | 68.8% (inactive)
O=C(Cn1cc(CN2C(=O)c3ccccc3S2(=O)=O)nn1)Nc1cccc(Cl)c1 | 101% (inactive)
NC(=O)c1cnc(Nc2cccc(N)c2)nc1NCCCNC(=O)C1CCC1 | 52.9% (inactive)
COc1ccccc1S(=O)(=O)Nc1ccc2c3c(cc(CCC(=O)NCCCCNc4cccc5c4C(=O)N(C4CCC(=O)NC4=O)C5=O)cc13)C(=O)N2C (stereo not given) | -35.5% (active)
CCC1=C(c2ccc(OC)cc2)C(C)(C)Oc2c1ccc(O)c2CN1CCCC1 | -45.1% (active)
Oc1c(Cl)cc(Cl)cc1Sc1cc(Cl)cc(Cl)c1O | 84% (inactive) and -2.78% (active) and 67.9% (inactive)
C#Cc1ccc(C(=O)NCc2ccc(/C=C/C(=O)c3nccn3C)cc2)cc1 | 18% (inactive)
Cc1ccc(NC(=O)c2sc3nc4c(cc3c2N)C(=O)CCC4)cc1 | 32.7% (inactive)
